UBC9 SUMO inh = inhibitors of human SUMOylation (UBC9). inhibition, % at 35 µM. HTRF SUMOylation assay, SAE1/SAE2 + UBC9, in vitro. 290,000 tested, 0.36% active. P63279; in the data active = inhibition above about 50%, passing the limit was not always enough
14-3-3 Bad inh = disrupts binding of bovine 14-3-3 zeta to phospho-Bad peptide; TR-FRET 14-3-3zeta/Dy647-pBad peptide displacement, 1 h; inhibition, % at 21.7 µM; 220,000 tested, 0.71% active;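 active = inhibition above about 70%, limit read from the data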
eIF4E 4G PPI = eIF4E/eIF4G interaction inhibition in translation initiation | inhibition, % at 21.7 µM | 220,000 tested, 0.37% active | AID 782 | TR-FRET eIF4E-eIF4GI(517-606) binding, 2 h | P63073+Q04637
Target sequence (P63073 whole entry, looked up): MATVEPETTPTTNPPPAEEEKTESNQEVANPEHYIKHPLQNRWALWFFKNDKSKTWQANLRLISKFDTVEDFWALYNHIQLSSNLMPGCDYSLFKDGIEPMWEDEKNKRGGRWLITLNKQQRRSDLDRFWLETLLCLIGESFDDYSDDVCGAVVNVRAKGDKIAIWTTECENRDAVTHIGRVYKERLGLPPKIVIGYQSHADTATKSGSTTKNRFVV
Target sequence (Q04637 whole entry, looked up): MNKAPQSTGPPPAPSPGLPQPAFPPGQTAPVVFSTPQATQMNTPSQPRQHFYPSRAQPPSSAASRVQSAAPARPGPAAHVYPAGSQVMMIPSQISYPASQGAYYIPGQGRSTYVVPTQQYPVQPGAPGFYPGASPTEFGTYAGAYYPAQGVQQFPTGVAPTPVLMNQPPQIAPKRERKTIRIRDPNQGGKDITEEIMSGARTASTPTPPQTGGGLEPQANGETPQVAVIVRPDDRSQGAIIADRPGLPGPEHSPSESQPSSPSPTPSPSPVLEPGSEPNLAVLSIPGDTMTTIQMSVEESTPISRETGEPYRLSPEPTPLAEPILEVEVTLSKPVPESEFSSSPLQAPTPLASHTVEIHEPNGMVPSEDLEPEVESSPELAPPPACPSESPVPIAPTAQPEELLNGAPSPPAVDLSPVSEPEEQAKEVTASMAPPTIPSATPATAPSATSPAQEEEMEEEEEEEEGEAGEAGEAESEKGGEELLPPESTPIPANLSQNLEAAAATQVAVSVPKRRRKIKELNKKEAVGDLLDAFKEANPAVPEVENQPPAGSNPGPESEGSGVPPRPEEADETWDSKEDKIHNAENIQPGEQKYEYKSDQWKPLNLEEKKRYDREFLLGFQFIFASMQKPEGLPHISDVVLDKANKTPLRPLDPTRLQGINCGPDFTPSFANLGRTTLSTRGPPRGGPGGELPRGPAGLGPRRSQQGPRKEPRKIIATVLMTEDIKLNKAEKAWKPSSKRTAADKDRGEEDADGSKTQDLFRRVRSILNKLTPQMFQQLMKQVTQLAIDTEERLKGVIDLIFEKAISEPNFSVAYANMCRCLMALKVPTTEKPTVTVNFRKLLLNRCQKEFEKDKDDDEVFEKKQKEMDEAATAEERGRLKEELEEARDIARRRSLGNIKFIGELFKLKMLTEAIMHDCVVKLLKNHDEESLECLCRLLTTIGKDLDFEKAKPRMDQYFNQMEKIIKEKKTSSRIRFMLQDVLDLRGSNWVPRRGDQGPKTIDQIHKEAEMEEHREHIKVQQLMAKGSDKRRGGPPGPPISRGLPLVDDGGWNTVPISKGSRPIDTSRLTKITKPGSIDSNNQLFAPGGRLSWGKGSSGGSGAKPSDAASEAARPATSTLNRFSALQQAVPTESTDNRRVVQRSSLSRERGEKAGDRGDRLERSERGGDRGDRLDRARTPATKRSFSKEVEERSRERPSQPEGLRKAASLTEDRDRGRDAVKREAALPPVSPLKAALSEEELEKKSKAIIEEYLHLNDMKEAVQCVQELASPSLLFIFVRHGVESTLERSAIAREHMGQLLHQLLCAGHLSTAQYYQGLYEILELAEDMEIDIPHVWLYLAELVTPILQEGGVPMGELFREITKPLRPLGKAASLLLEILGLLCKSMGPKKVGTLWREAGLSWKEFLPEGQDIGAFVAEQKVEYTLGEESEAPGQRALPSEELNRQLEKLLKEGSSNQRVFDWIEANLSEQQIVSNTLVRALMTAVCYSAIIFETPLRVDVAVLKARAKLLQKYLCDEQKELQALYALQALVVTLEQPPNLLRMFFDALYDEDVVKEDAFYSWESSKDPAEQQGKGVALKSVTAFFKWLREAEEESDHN
NCF1 inh = inhibitors of human p47phox binding | p47phox/p22phox peptide binding, fluorescence polarization, 2 h | P14598 | 220,000 tested, 0.53% active | inhibition, % at 24.7 µM
A number is an active result; – = inactive; · = no result shown; [ ] = dose if it differs, or a comment. Only some compounds are listed: those with a hit (about 1.3% of all), similar ones and a draw of the others.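 The calls were made as follows, unless noted: active = inhibition above about 30% (limit read from the data); inactive = the rest.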

SMILES | UBC9 SUMO inh | 14-3-3 Bad inh | eIF4E 4G PPI | NCF1 inh
CCOc1ccccc1OCc1nn2c(COc3ccccc3)nnc2s1 | – | – | 31.6 | –
COc1ccc(-c2cc(C(=O)c3c(N)n(C)c(=O)n(C)c3=O)c3ccccc3n2)cc1OC | – | – | – | –
O=C(COc1cc(O)c2c(=O)cc(-c3ccccc3)oc2c1)c1ccccc1 | – | – | – | –
CC(=O)c1sc2nc(-c3ccco3)ccc2c1N | 70.3 | – | – | –
CCOC(=O)C1=C(C)OC2(O)c3ccccc3C(=O)C12O (configuration not stated) | 94 | – | – | –
CCOc1cc(CNCCc2ccc(S(N)(=O)=O)cc2)cc(Cl)c1OCc1ccccc1 | – | – | – | 79
O=C(CNCC1CCCCC1)Nc1ccccc1N1CCCCC1 | – | 80 | – | –
Cc1[nH]n(-c2ncc(-c3ccccc3)s2)c(=O)c1C(c1ccc(Br)cc1)C(C#N)C#N (configuration not stated) | 63.8 | – | – | –
O=C(CNC(=S)N(CCCN1CCOCC1)Cc1cccs1)NC1CCCCC1 | – | – | – | –
CCOC(=O)C1=C(O)CSC1=Nc1ccccc1 | – | – | – | –
O=C(CSCc1ccccc1Cl)NNC(=S)Nc1ccccc1 | – | – | – | –
COc1ccc(CN2C(=O)c3cccnc3C2Nc2ccc(OC)c(Cl)c2)cc1 (configuration not stated) | – | 83 | – | –
CCOC1OC2C(CO)OC(n3cnc4c(N)ncnc43)C2O1 (configuration not stated) | – | – | – | –
O=C(Cc1ccc(NS(=O)(=O)c2ccc(F)cc2)cc1)NCc1ccccc1 | – | – | – | –
O=C(CNC(=O)C1CCCCC1)Nc1cc(Cl)ccc1Cl | – | – | – | –
Cc1cc2ccccn2c1C(=O)c1ccc(N/N=C/c2ccc(C(=O)O)cc2)c([N+](=O)[O-])c1 | – | 73.4 | 53.9 | –
COc1ccc(S(=O)(=O)Nc2ccccc2Cl)cc1NC(C)=O | – | 91.3 | – | –
CCOc1ccc(S(=O)(=O)NCc2ccccn2)c(C)c1C | – | · | · | ·
O=C(Nc1ccc2oc(=O)ccc2c1)c1ccc(-c2cccc([N+](=O)[O-])c2)o1 | – | 91.8 | – | –
Cc1cc(NC(=O)CSc2ncnc3c2cnn3-c2cccc(Cl)c2)no1 | – | – | – | –
CC(C)NOC(=O)c1ccc(Cl)cc1 | – | – | – | –
CCOC(=O)c1c(N)sc(C(N)=O)c1C | – | – | – | –
NCC[C@H](O)C(=O)N[C@@H]1C[C@H](N)[C@@H](O[C@H]2O[C@H](CN)[C@@H](O)[C@H](O)[C@H]2O)[C@H](O)[C@H]1O[C@H]1O[C@H](CO)[C@@H](O)[C@H](N)[C@H]1O | 71 | – | – | –
CCOC(=O)c1c(C)nc2sc3c(=O)n(-c4ccc(C(C)=O)cc4)nnc3c2c1-c1ccc(Cl)cc1 | – | – | – | 60
CC1CN(C(=O)/C=C/c2ccc(SC(F)F)cc2)CC(C)O1 (configuration not stated) | – | · | · | ·
SMILES | UBC9 SUMO inh | 14-3-3 Bad inh | eIF4E 4G PPI | NCF1 inh
COC(=O)c1cc(S(=O)(=O)N2CCOCC2)c(Cl)cc1N1CCOCC1 | – | – | – | –
COc1ccc(NC(=O)CCCCCn2nnc3ccccc3c2=O)cc1 | – | · | · | ·
C=CCc1c(C)nc(SC)nc1Nc1ccc(C(C)=O)cc1 | – | – | – | –
O=C(CCn1cnnn1)NC1CCCN(Cc2ccccc2F)C1 (configuration not stated) | – | · | · | ·
CCOC(=O)c1sc2nc3c(SCC(=O)O)cc(C(=O)c4ccccc4O)cn3c(=O)c2c1C | 76 | – | – | –
Cc1ccc(NC(=O)c2sc3nc4c(c(-c5ccco5)c3c2N)CCC4)cc1 | – | – | – | –
COc1nc(Nc2nc3ccccc3c(=O)[nH]2)nc2ccc(C)cc12 | – | – | – | 31
COc1cc(OC)c(C2CC(=O)N3CN(C)CSC3=C2C#N)cc1OC (configuration not stated) | – | – | – | –
Cc1ccc(NC(=O)C(=O)NCc2ccc(/C=C(/C#N)C(=O)NCc3cccnc3)o2)cc1C | – | – | – | –
O=C(CSc1nnc2scc(-c3ccccc3)n12)Nc1nsc(-c2ccccc2)n1 | – | – | – | 45
CCN(CC)CC1C(=O)N(c2ccc(OC)cc2)C1c1ccccc1 (configuration not stated) | – | · | · | ·
Cc1cc2cc3c(cc2nc1SCC(=O)OC(C)C)OCCO3 | – | 90.7[fluorescence artefact?] | – | –
COc1ccc(-c2[nH]ncc2CN2CCCO2)c(F)c1 | – | – | – | –
COc1cc2c(C)nc(C)c(C#N)c2cc1OC | – | 78 | – | –
Cc1cc(Cl)ccc1N=c1ssnc1Cl | – | – | 47.6 | –
CN(C)C1(CN=Cc2cc(Cl)cc([N+](=O)[O-])c2O)CCCCC1 | – | · | · | ·
COC(=O)c1cccc(Cn2nnc3ccccc3c2=O)c1 | – | – | – | 114.0
COC(=O)CCC(=O)NC(=S)Nc1cc(Cl)ccc1Cl | – | – | – | –
COc1ccc(OC)c(-c2csc(NC(=O)Cc3ccc(F)cc3)n2)c1 | – | · | · | ·
COc1ccc(N2C(=O)C(CN3CCCCC3)C2c2ccccc2)cc1 (configuration not stated) | – | 88.9 | – | –
NC(=O)c1sc2nc(-c3ccccc3)ccc2c1N | – | · | · | ·
COc1ccc(Nc2nc(-c3ccccc3)c3ccccc3n2)cc1 | – | – | – | –
CC(=O)Oc1cccc2c1C(=O)c1c(OC(C)=O)cc(C(=O)O)cc1C2=O | – | – | – | –
C/C=C/c1ccc(OCCCCOc2ccccc2F)c(OC)c1 | – | – | – | –
CCCc1cc(=O)oc2cc(C)cc(O)c12 | – | · | · | 146.9
SMILES | UBC9 SUMO inh | 14-3-3 Bad inh | eIF4E 4G PPI | NCF1 inh
CNC(=S)N(CCc1ccc(S(N)(=O)=O)cc1)C1CC(=O)N(c2ccccc2F)C1=O (configuration not stated) | – | 79.4 | – | –
CC(C)(C)C#CCn1c(/C=[N+](\[O-])C2CCCCC2)nc2ccccc21 | – | · | · | ·
CC(=O)C(C(C)=O)C1(O)C(=O)c2ccccc2C1=O | 94.4 | – | – | –
CC(C)CC(NC(=O)C1CCC(=O)N1)C(=O)NC(CC(C)C)C(=O)N1CCCC1C(N)=O (configuration not stated) | – | · | · | ·
COc1ccc(OC)c(N=c2ssnc2Cl)c1 | – | – | – | –
CC(C)(C)c1cc(OS(C)(=O)=O)ccc1O | – | – | – | 31.5
N#Cc1c(/N=C/c2ccco2)oc(-c2ccccc2)c1-c1ccccc1 | – | 93.0[fluorescence artefact?] | – | –
CCOC(=O)CC(=O)c1sc2c(c1N)c(=O)[nH]c(=O)n2-c1ccc(OC)cc1 | – | · | · | ·
O=C(O)CN1C(=O)/C(=C\c2cn(-c3ccccc3)nc2-c2ccccc2)SC1=S | – | · | · | ·
COc1ccc(C(=O)/C=C/C(=O)N(CC(=O)NC2CCCCC2)Cc2ccc(F)cc2)c(O)c1 | – | – | – | 33
